Values joined by “and” are separate entries in the source; they are usually repeats but may differ in a detail not shown here. Identical values can stand only once. About 79,000 compounds went through this panel and 15% of them were active in at least one assay; those are over-represented in the sample as a whole. A structure can be active in one record and inactive in another. Active and inactive are the calls of the source. No stated cut-off is given here; in the data, active means growth inhibition above about 70%; inactive means the rest.
test: NCI Yeast Anticancer Drug Screen. Data for the cln2 rad14 strain (AID 165);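 further: 0% = growth equal to vehicle treated cultures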; conditions: S. cerevisiae cln2 rad14 strain, at 50.0 µM (retest, dose inferred, filed as 5.0), stronger effect = higher value
Summary of the method: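 Each compound was tested on cln2 rad14 yeast. Inhibition of growth was calculated against vehicle-exposed controls.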

Compound	growth inhibition
Cc1cccc(Cc2ccccc2Cl)c1O	84% (active)
OC1CN(Cc2ccccc2)C[C@@H]1O (some centres not stated)	93% (active)
BrC(c1cccc2ccccc12)c1cccc2ccccc12	94% (active)
COc1nc(NC2OC(CO)C(O)C(O)C2O)c(Cl)c(=O)n1C (configuration not stated)	3% (inactive)
O=S(=O)(CC(Cl)c1ccccc1)c1nc2ccccc2s1 (configuration not stated)	-14% (inactive)
CCCCCCCCCCCCOS(=O)(=O)O	36% (inactive)
O=C(NNc1ccnc2cc(Cl)ccc12)/C(=C/c1ccc2c(c1)OCO2)NC(=O)c1ccccc1	64% (inactive)
O=C(CCN1CCN2c3ccccc3CCC2C1)c1ccc(F)cc1 (configuration not stated)	64% (inactive) and 98% (active)
CC1C[C@]2(C)C(=O)Nc3ccccc3[C@@H]2Nc2ccccc21 (some centres not stated)	57% (inactive)
Nc1nc(=S)c2ncn(C3OC(CO)C(O)C3O)c2[nH]1 (configuration not stated)	9% (inactive)
O=C(O)c1c2ccccc2nc2[nH]c(=O)[nH]c(=O)c12	6% (inactive)
N#Cc1c(/N=C/c2ccccc2Cl)sc2c1CCC2	11% (inactive)
CCC1=C(C)/C(=C/c2[nH]c(C)c(CC)c2C)N=C1C	31% (inactive) and 6% (inactive)
O=C(O)c1ccccc1C(=O)O	7% (inactive)
Cc1cc(C)nc(NS(=O)(=O)c2ccc(Nc3c4ccccc4nc4c(C(=O)NCCCN(CCO)CCO)cccc34)cc2)n1	5% (inactive)
CCCCCCCCCCCCCCCCCCOCC(COP(=O)([O-])OCC[N+](C)(C)C)OC (configuration not stated)	-46% (inactive)
S=c1nc[nH]c2[nH]ccc12	-7% (inactive)

— PubChem BioAssay (NCI)
